Common to all, as to set-up: scale not given: direction of the effect not stated beside the values
Test [1] concerns the target Protein translocase subunit SecA (Escherichia coli (strain K12)) (UniProt P10408). Put plainly: Assay to Identify E. coli SecA ATPase Inhibitors. It is filed as functional. To be noted: 30 µM.
Test [2] concerns the target T1, Ubiquitin-activating enzyme e1, putative (Leishmania donovani (strain BPK282A1)) (UniProt E9BSI1).
T1 sequence (whole entry): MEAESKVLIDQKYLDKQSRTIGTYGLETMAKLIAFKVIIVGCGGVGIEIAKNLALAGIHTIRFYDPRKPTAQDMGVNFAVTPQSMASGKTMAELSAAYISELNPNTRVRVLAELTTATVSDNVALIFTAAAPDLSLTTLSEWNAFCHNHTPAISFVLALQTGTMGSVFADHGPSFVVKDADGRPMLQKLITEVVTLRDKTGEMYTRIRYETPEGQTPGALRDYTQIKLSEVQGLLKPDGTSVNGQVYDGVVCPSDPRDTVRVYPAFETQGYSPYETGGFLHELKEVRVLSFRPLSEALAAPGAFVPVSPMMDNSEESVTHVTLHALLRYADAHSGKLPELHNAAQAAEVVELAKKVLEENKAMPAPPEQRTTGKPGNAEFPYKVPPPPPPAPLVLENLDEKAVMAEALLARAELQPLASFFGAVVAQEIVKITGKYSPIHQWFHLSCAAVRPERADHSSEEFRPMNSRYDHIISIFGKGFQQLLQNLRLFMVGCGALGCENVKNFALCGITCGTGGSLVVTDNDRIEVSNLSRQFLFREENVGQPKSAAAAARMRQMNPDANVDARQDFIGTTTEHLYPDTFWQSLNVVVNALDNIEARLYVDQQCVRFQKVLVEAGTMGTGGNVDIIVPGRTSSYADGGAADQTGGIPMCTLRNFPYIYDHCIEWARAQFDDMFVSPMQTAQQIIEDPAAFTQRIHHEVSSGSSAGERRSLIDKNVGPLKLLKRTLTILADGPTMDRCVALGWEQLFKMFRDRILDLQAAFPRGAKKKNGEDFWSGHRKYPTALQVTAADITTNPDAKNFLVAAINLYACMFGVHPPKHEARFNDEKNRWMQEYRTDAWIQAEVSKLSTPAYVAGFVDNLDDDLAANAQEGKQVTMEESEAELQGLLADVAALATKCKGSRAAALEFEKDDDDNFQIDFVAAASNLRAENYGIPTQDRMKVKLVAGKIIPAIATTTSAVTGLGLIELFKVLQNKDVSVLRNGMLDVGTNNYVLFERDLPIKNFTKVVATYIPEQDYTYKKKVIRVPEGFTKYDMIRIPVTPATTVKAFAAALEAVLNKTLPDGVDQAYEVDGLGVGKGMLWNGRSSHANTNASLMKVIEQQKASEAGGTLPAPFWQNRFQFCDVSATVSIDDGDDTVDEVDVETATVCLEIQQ
Put plainly: Leishmania donovani Ubiquitin Activating Enzyme (LdE1). The class given is functional. The settings on record: 30 µM.

Test [3] concerns the target AMP-activated protein kinase, AMPK (Homo sapiens) (UniProt P54646+O43741+P54619+Q9UGJ0+Q9Y478+Q13131+Q9UGI9). Put plainly: AMP-dependent Kinase enzyme assay. An in vitro enzyme assay that detects ADP turnover that is directly proportional to AMPK activity. This uses naive AMPK that is activated during the assay with MK-8722. The class given is functional. To be noted: 30 µM.

For test [4], the target named is Sialic acid-binding Ig-like lectin 9 (Homo sapiens) (UniProt Q9Y336). Put plainly: Hs-Siglec9 ALPHAscreen SOP 20170721. The settings on record: 10 µM.
The subject of a further test is Trypanosoma cruzi. Put plainly: Trypanosoma cruzi phosphomannomutase and mannose-1-phosphate guanylyltransferase assay. The class given is functional. To be noted: 10 µM.
Test [5] has as its target T2, Arginase-2, mitochondrial (Homo sapiens) (UniProt P78540).
T2 sequence (whole entry): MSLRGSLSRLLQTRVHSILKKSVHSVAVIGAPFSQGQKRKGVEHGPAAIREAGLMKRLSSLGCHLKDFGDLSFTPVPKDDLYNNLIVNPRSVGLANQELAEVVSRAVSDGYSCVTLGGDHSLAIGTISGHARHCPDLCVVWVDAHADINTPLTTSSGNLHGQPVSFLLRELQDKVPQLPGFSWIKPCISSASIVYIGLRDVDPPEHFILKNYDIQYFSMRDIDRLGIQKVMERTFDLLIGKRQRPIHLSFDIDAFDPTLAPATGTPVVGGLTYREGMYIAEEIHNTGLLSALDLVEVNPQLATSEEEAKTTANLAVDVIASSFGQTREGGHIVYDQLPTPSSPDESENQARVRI
Nature of the test: in vitro enzyme assay to detect the production of urea directly proportional to the activity of Arginase II. Note: in the data most compounds retested in dose-response had high values. It is filed as functional. The settings on record: 33.3 µM.

Test [6] addresses T3, Proteasome subunit beta (Trypanosoma cruzi) (UniProt O96673).
T3 sequence (whole entry): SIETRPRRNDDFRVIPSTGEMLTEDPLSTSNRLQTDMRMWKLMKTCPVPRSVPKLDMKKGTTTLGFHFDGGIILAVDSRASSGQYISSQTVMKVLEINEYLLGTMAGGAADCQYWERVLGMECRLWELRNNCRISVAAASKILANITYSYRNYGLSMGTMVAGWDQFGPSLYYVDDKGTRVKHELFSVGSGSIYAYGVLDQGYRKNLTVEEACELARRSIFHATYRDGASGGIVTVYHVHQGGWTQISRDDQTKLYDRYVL
Put plainly: Trypanosoma cruzi proteasome chymotrypsin-like activity (TcProtChymo) assay. Note: in the data most compounds retested in dose-response had high values. It is filed as functional. To be noted: 9.37 µM.

The species entered for the next test is Homo sapiens. Nature of the test: To identify inhibition of the IFN signalling (Jak-Stat) pathway via expression of an eGFP reporter gene under the control of an IFN-stimulated response element (ISRE) containing MxA promoter. The class given is functional. To be noted: 30 µM.
The target of test [7] is T4, Tyrosyl-tRNA synthetase, putative (Trypanosoma cruzi (strain CL Brener)) (UniProt Q4DSP6).
T4 sequence (whole entry): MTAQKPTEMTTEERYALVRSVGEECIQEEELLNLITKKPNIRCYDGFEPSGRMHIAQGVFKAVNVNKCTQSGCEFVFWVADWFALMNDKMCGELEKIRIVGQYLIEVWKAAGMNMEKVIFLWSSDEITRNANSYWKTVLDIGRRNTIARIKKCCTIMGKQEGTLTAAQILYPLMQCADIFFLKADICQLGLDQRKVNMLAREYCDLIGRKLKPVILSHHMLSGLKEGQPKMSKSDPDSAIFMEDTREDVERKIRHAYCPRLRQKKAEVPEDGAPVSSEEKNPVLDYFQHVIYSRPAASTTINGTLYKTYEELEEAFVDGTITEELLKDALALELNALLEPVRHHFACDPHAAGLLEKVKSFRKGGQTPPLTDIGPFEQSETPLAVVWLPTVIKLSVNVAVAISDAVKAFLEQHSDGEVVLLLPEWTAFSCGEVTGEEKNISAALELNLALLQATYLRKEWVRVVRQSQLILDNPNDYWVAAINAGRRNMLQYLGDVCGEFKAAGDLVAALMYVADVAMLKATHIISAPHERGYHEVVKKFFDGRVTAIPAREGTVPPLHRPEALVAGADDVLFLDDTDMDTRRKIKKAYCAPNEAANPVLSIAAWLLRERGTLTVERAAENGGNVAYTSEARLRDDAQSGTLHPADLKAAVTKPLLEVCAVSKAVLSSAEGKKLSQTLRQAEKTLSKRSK
Put plainly: Trypanosoma cruzi tyrosyl tRNA synthetase (TcYRS) _High Tyrosine SOP. Note: in the data most compounds retested in dose-response had high values. The settings on record: 30 µM. It is filed as functional.

Test [8] has as its target T4, Tyrosyl-tRNA synthetase, putative (Trypanosoma cruzi (strain CL Brener)). Put plainly: Trypanosoma cruzi tyrosyl tRNA synthetase (TcYRS) SOP. The settings on record: 30 µM. The class given is functional.
In test [9] the target is Chromo domain-containing protein 1 (Saccharomyces cerevisiae (strain ATCC 204508 / S288c) (Baker's yeast)) (UniProt P32657). Nature of the test: ScCHD-1 Enzyme Inhibition Assay. Note: in the data most compounds retested in dose-response had high values. It is filed as functional. The settings on record: 30 µM.

For some of these results: Results with a measured potency or affinity are listed apart.

Sequence of Sialic acid-binding Ig-like lectin 9 (Homo sapiens) (Q9Y336 whole entry): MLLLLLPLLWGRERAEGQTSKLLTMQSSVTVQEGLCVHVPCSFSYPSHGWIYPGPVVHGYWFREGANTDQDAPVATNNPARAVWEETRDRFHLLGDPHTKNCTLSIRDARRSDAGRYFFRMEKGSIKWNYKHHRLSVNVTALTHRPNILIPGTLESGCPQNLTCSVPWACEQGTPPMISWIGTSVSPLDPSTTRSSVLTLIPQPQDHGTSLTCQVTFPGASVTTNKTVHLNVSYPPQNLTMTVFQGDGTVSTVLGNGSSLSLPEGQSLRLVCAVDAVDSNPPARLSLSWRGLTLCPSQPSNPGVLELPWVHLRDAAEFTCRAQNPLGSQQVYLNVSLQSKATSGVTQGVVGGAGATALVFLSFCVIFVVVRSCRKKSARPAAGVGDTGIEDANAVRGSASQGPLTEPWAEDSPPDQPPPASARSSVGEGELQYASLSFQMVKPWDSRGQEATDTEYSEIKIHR
Sequence of Protein translocase subunit SecA (Escherichia coli (strain K12)) (P10408 whole entry): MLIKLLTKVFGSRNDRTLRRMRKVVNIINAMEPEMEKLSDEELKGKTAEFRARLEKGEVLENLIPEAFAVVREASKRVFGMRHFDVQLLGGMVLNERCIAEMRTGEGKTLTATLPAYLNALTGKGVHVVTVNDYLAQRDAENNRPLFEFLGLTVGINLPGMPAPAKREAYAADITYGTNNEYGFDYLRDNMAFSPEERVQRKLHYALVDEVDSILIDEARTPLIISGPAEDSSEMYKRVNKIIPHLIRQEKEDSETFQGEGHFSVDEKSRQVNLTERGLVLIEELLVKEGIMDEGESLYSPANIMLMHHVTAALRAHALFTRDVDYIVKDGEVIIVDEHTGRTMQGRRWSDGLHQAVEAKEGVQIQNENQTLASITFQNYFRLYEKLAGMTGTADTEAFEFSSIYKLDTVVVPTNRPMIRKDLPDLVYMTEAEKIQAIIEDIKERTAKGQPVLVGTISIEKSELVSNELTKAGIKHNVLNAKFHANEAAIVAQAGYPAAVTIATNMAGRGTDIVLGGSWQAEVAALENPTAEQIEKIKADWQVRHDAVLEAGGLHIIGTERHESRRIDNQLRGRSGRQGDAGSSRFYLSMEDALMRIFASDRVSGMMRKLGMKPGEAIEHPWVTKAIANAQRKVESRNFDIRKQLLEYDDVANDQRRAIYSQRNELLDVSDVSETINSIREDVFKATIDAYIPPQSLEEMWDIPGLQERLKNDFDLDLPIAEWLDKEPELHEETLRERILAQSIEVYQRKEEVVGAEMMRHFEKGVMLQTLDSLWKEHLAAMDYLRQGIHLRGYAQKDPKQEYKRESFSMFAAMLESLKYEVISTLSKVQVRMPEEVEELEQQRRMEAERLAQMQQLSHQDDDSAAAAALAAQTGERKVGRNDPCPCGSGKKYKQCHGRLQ
Sequence of Chromo domain-containing protein 1 (Saccharomyces cerevisiae (strain ATCC 204508 / S288c) (Baker's yeast)) (P32657 whole entry, the tested form may be a part): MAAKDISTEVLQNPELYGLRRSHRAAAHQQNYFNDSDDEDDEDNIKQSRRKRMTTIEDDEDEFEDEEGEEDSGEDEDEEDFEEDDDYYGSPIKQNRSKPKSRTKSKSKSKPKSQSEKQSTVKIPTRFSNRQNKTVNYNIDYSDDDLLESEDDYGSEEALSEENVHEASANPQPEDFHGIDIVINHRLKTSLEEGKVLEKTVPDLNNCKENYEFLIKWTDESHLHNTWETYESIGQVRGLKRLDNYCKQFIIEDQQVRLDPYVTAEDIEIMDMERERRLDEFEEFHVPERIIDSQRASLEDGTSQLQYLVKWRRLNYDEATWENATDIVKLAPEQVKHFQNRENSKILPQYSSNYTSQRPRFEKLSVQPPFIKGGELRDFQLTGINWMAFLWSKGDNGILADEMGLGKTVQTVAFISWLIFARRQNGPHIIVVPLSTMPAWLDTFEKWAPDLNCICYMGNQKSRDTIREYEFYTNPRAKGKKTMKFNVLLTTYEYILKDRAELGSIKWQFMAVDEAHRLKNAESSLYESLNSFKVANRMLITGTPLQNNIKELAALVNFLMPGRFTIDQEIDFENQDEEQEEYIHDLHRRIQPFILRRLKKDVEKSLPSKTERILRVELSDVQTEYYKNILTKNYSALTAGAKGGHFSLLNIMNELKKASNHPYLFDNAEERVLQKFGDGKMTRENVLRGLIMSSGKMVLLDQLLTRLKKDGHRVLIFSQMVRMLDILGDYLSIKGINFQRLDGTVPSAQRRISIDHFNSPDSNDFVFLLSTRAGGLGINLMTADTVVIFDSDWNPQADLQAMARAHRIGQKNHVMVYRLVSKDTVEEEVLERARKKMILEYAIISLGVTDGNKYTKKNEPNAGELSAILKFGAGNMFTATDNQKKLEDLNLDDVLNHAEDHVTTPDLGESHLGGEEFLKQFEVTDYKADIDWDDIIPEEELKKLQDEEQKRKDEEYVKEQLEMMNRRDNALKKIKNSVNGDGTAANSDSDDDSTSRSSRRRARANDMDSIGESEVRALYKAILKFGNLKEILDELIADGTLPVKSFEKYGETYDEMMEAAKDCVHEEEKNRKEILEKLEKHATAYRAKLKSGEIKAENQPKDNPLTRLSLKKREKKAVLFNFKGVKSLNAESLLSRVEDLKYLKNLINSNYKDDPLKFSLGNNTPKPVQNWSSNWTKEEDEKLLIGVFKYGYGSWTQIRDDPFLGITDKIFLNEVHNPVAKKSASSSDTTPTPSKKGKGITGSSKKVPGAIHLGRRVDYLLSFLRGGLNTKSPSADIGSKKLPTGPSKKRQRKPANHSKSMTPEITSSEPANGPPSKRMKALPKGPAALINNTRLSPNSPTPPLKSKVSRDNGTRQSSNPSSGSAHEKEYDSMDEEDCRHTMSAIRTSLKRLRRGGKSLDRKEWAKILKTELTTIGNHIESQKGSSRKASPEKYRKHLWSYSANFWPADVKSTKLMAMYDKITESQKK

Take `Cc1nccnc1N1CC[C@@H](NC(=O)c2cnccn2)[C@H](O)C1`: the Percent Effect is -5.54% in [1]; 13.5% in test [2]; -3.54% in [3]; 17.2% in test [4]; 7.53% in the test with Trypanosoma cruzi; 2.86% in test [5]. The Percent Effect in test [6] was 3.62%; in the test filed under Homo sapiens it was 2.71%; in test [7], 2.65%; in test [8], 14.6%; in test [9] it was -0.902%.
For `Cc1cc2nc(SCC(=O)N3CCCC3)n(C(C)C)c(=O)c2[nH]1`, the Percent Effect in test [1] was -2.21%; in test [2] it was 21.1%; in test [3] it was -3.68%; in test [4], -13.3%; with Trypanosoma cruzi it was 2.63%; in [5], -1.18%. The Percent Effect in [6] was 19.5%; in the test listed under Homo sapiens, 17.9%; in test [7], 1.06%; in test [8] it was 10.4%; in test [9], -6.22%.
On to `c1cnc(-c2nc(CN3CCOC(Cn4cncn4)C3)cs2)nc1` (stereo unspecified), for which the Percent Effect in [1] is -3.88%; in test [2], 29.7%; in [3], -7.99%; in [4] it was -4.32%; in the test on Trypanosoma cruzi it was -0.66%; in [5], -12.8%. The Percent Effect in [6] is 9.91%; in the test listed under Homo sapiens, 18.1%; in test [7] it was 1.48%; in test [8], 13.6%; in [9], -6.92%.
In the case of `Cc1cnn(C2CN(Cc3nc(-c4ccco4)no3)C2)c1`, the Percent Effect in test [1] was -7.03%; in test [2] it was 13%; in test [3], 26.4%; in test [4] it was 11.1%; in the test with Trypanosoma cruzi, 0.374%; in test [5] it was -0.356%. For the same compound, the Percent Effect was 5.41% in test [6]; 10.2% in the test filed under Homo sapiens; 10.7% in test [7]; 19.5% in test [8]; -2.84% in [9].
In the case of `CSc1ccccc1CN1CCCn2nc(CNC(=O)N(C)C)cc2C1`, the Percent Effect in [1] was -2.86%; in test [2] it was 8.22%; in test [3], -6.48%; in test [4], 20.7%; in the test on Trypanosoma cruzi it was 3.13%; in test [5] it was 4.09%. In addition, the Percent Effect in [6] is 6.92%; in the test listed under Homo sapiens, 9.78%; in [7], 4.3%; in test [8], 12.5%; in test [9] it was 97.4%.
Consider `Cc1nc(CN2C(=O)CC[C@@H]3[C@H]2CCN3C(=O)NC2CC2)cs1`, for which the Percent Effect in [1] is 1.26%; in test [2], 16.2%; in test [3] it was -5.26%; in test [4], -11.1%; in the test on Trypanosoma cruzi, -3.23%; in [5] it was 0.955%. For the same compound, the Percent Effect in [6] is 10.2%; in the test filed under Homo sapiens, 16.1%; in test [7] it was 1.08%; in test [8], 12.8%; in test [9] it was -6.62%.
Regarding `Cc1nc(C)n(CC2CCCN2CC(=O)NCCc2ccccc2)n1` (stereo unspecified), the Percent Effect in [1] is 0.351%; in test [2], 0%; in [3], 2.9%; in test [4], 4.24%; in the test on Trypanosoma cruzi it was 1.37%; in test [5] it was 1.36%. The Percent Effect was 12.4% in [6]; -18.8% in the test listed under Homo sapiens; 1.07% in [7]; 2.5% in [8]; -5.02% in test [9].
`O=C(C1=CCCC1)N1CCC[C@]2(C[C@@H](OCc3ccncc3)CO2)C1`: the Percent Effect in test [1] is 1.57%; in [2], 10.7%; in test [3] it was 4.23%; in test [4] it was 8.61%; in the test with Trypanosoma cruzi, -1.93%; in test [5] it was -19.2%. Also, the Percent Effect is 7.69% in [6]; -6.85% in the test filed under Homo sapiens; 5.21% in test [7]; 22.5% in test [8]; -9.61% in [9].
For the compound `CC(C)OCCC(=O)N(C)CCCc1cc(-c2ccccc2)no1`, the Percent Effect in [1] is 2.05%; in test [2], 18.9%; in test [3], 5.99%; in [4], -0.12%; in the test on Trypanosoma cruzi, -8.08%; in [5], -1.66%. Also, the Percent Effect in [6] was 13.3%; in the test filed under Homo sapiens, 22%; in [7] it was -1.98%; in [8], 3.66%; in [9] it was -5.36%.
`CNS(=O)(=O)CCCN1CCCC1c1noc(C2CC2)n1` (stereo unspecified): the Percent Effect in test [1] is 0.851%; in test [2], -2.53%; in [3], 9.34%; in [4], -2.31%; in the test with Trypanosoma cruzi it was -2.74%; in [5] it was 4.56%. Besides, the Percent Effect in test [6] was 9.91%; in the test listed under Homo sapiens it was 10.4%; in test [7] it was 0.493%; in test [8], 1.27%; in test [9], -7.17%.
Consider `Cc1cccc(C(=O)NC(CN2CCCC2=O)c2ccccc2)n1` (stereo unspecified), for which the Percent Effect was -2.94% in [1]; 13.2% in test [2]; -3.02% in [3]; 7.02% in test [4]; 5.83% with Trypanosoma cruzi; 6.13% in test [5]. Moreover, the Percent Effect in test [6] was 8.35%; in the test filed under Homo sapiens it was -4.47%; in [7], 5.39%; in test [8], 21.9%; in [9] it was -10.3%.

(Values after ChEMBL document CHEMBL3988442, “University of Dundee, Small-Polar-MMV Screening Library” (2021).)
